Laboratory results: PubChem BioAssay (NCI)
The panel holds about 83,000 compounds, 20% with a hit somewhere; the sample as a whole holds those more often.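 Single-concentration screen, 48 h exposure, 96-well plates. Endpoint: percent growth. Below 10 = active.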 Values without a mark were called inactive. The source made the active and inactive calls.

Key:
Test in all cases: NCI-60 one-dose screen, 48 h (100 = growth as untreated, 0 = no growth, -100 = all killed)
NCI-H23 lung = details: 10 µM unless noted
NCI-H226 lung = details: 10 µM unless noted
NCI-H322M lung = details: 10 µM unless noted
NCI-H460 lung = details: 10 µM unless noted
HOP-92 NSCLC = details: 10 µM
NCI-H522 lung = details: 10 µM
A549/ATCC NSCLC = details: 10 µM unless noted
786-0 renal = details: 10 µM unless noted
COLO 205 colon = details: 10 µM unless noted
DU-145 prostate = details: 10 µM unless noted
K-562 leukemia = details: 10 µM unless noted
MALME-3M melanoma = details: 10 µM unless noted
MDA-MB-231 breast = details: 10 µM unless noted
RXF 393 renal = details: 10 µM unless noted
SF-268 CNS = details: 10 µM unless noted
SF-295 CNS = details: 10 µM unless noted
SF-539 CNS = details: 10 µM unless noted
UACC-257 melanoma = details: 10 µM unless noted
M14 melanoma = details: 10 µM unless noted

Row | SMILES | growth (NCI-H23 lung) | growth (NCI-H226 lung) | growth (NCI-H322M lung) | growth (NCI-H460 lung) | growth (HOP-92 NSCLC) | growth (NCI-H522 lung) | growth (A549/ATCC NSCLC) | growth (786-0 renal) | growth (COLO 205 colon) | growth (DU-145 prostate) | growth (K-562 leukemia) | growth (MALME-3M melanoma) | growth (MDA-MB-231 breast) | growth (RXF 393 renal) | growth (SF-268 CNS) | growth (SF-295 CNS) | growth (SF-539 CNS) | growth (UACC-257 melanoma) | growth (M14 melanoma)
1 | CCCCCCCCCC[N+](C)(C)C | 28.8% | 45% | 75.6% | 13% | -24.5% (active) | 18.1% | 34.3% | 8.96% (active) | -49.9% (active) | 34% | 22.3% | 24.8% | 14.3% | -42.3% (active) | 13.2% | 36.1% | 1.4% (active) | 66.3% | 6.8% (active)
2 | CC[C@H](Nc1ncnc2nc[nH]c12)c1nc2cccc(NCc3ccc(C(=O)NO)o3)c2c(=O)n1-c1ccccc1 | 98.1% | 109% | 97.4% | 111% | 82.6% | 76.7% | 102% | 94.1% | 115% | 101% | 102% | 77.1% | 113% | 110% | 84.1% | 102% | 100% | 102% | 103%
3 | CC1(C)C(O)NC(Cl)=C(C#N)C1(C#N)C#N (stereo unspecified) | 92.2% | 135% | 130% | 113% | 141% | 91.5% | 103% | 95.6% | 118% | 110% | 94.4% | 136% | 111% | 7.52% (active) | 123% | 174% | 95.9% | 109% | 110%
4 | COc1cc(N2C(=O)C=CC2=O)ccc1N1C(=O)C=CC1=O | 105% | 105% | 116% | 104% | 93.1% | -59.8% (active) | 103% | 107% | 53% | 114% | 64.5% | 97.3% | 116% | 110% | 105% | 99.9% | 101% | 104% | 103%
5 | COC(=O)/C(Br)=C/c1c[nH]c2ccc(Br)cc12 | 98.9% | 90.9% | 100% | 112% | 41.6% | 63.9% | 89.9% | 55% | 95.8% | 104% | 74.7% | 95.2% | 80.9% | 32.6% | 97.7% | 64% | 95% | 88% | 
6 | Cc1ccc2c(O)c(O)cc(NC(C)CCCN)c2n1 (stereo unspecified) | 20.7% | 111% | 26% | 107% | 84.4% | 22.3% | 84.6% | 95.8% | 32.7% | 74.5% | 42.1% | 81.6% | 57.2% | 93.3% | 92.2% | 90.6% | 14.6% | 98.4% | 
7 | O=C1C(=O)c2ccccc2C(O)=C1CCCc1ccc(C2CCCC2)cc1 | 36.5% | 36.8% | 37.9% | 9.54% (active) | 78.2% | 39.2% | 37.9% | 43.8% | 54.7% | 40.5% | 19.2% | 84% | 56.5% | 57.9% | 47.6% | 27.3% | 22.9% | 40.7% | 
8 | O=C(O)/C(Br)=C/c1c[nH]c2ccc(Br)cc12 | 99.6% | 108% | 116% | 122% | 174% | 110% | 117% | 101% | 156% | 115% | 68% | 106% | 102% | 109% | 124% | 102% | 112% | 117% | 
9 | CC(=O)N1N=C(c2ccc(Cl)cc2)CC1c1cn(-c2ccccc2)nc1-c1ccc([N+](=O)[O-])cc1 (stereo unspecified) | 101% | 93.6% | 83.1% | 101% | 117% | 103% | 108% | 104% | 93.9% | 116% | 118% | 92% | 104% | 135% | 102% | 104% | 93.6% | 106% | 
